According to PubChem BioAssay (NCI):
Several values for one entry are separate records, joined by “and”; a condition that tells them apart may be missing. Identical values can stand only once. Compounds without any hit were thinned out: in the full panel of roughly 83,000, 20% have a hit.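 48-hour exposure, single concentration, 96-well plates; percent growth endpoint where 0 means no net growth. Active: below 10.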 Values without a mark were called inactive. Activity calls are given as the source filed them.

Each molecule was assayed on SN12C renal (assay: NCI-60 one-dose screen, 48 h (100 = growth as untreated, 0 = no growth, -100 = all killed)). Conditions: 10 µM unless noted.
With `COc1ccc(C(=O)c2ccc(OC)c(OC)c2OC)cc1` the growth was 56.1% and 43.4%. With `O=C1/C(=C/c2ccccc2)CN(C(=O)C(Cl)Cl)C/C1=C\c1ccccc1` the growth was -40.7% (active). `C=C(C)[C@@H]1CC[C@]2(C(=O)O)CC[C@]3(C)[C@H](CC[C@@H]4[C@@]5(C)CCC(N)C(C)(C)[C@@H]5CC[C@]43C)[C@@H]12` (some centres undefined) was tested, and the growth was -7.83% (active). In the case of `N#C/C(=C\c1ccc(Br)cc1)n1nnc2c(F)cccc21`, the growth is reported as -1.81% (active). Molecule `COC1=CC(=O)C(OC)=C(O)C1=O` has a growth of 98.2%. `CC(C)(C)c1cc(NC(=O)Nc2ccc(-c3cn4c(n3)sc3cc(OCCN5CCOCC5)ccc34)cc2)no1` was tested, and the growth was 15.6% and 19.3%. In the case of `COc1cccc(C2C(C#N)=C(N)Oc3cc(OCCCCCC[P+](c4ccccc4)(c4ccccc4)c4ccccc4)ccc32)c1` (centres undefined), the growth is reported as -31.4% (active). In the case of `COc1ccc(-c2ccccc2)cc1-c1c(Nc2cc(Cl)cc(Cl)c2O)c(=O)c1=O`, the growth is reported as 6.31% (active). In the case of `Cc1ccc(S(=O)(=O)Nc2cc(Sc3ccccc3)c(O)c3ccccc23)cc1`, the growth is reported as 64.2%. Molecule `COC(=O)c1[nH]nc(OC)c1C1(C(C#N)c2nc3ccccc3s2)CCCc2ccccc21` (centres undefined) has a growth of 86%. With `COc1ccc(-c2cc(-c3cccc(Cl)c3)c(C#N)c(=O)[nH]2)c(OC)c1` the growth was 97.1%. In the case of `Cc1nc(-n2[nH]c(=O)ccc2=O)sc1N=Nc1ccccc1`, the growth is reported as 97.7%. Molecule `COc1ccc(-c2csc(NC(=O)CN3CCN(CCO)CC3)n2)cc1NS(=O)(=O)c1cccc2c(N(C)C)cccc12` has a growth of 89.1%. In the case of `COc1ccc(-c2[nH]c3ccccc3c2-c2ccc(OC)cc2)cc1`, the growth is reported as 63.4%. In the case of `COc1ccc(/C=N\Nc2nc(SCC(C)C)nc(-c3ccc(OC)cc3)c2C#N)cc1`, the growth is reported as 2.1% (active). `CN(C)C(=O)c1cc2cnc(Nc3ccc(-c4csc5c(=S)cc(N6CCOCC6)oc45)cc3)nc2n1C1CCCC1` was tested, and the growth was 7.93% (active). `O=C(Nc1ccc2ncsc2c1)c1csc(Nc2ccc3[nH]ncc3c2)n1` gave a growth of 49.9%. With `NS(=O)(=O)c1ccc(C(=O)N=Nc2c(O)[nH]c3c(F)cccc23)cc1` the growth was 97.1%. In the case of `C/C=C(\C)C(=O)N[C@H]1CC[C@]2(C)C3CC[C@@]4(C)C(CC[C@@H]4C(C)N(C)C)C3CCC2[C@H]1OC(C)=O` (some centres undefined), the growth is reported as -3.57% (active). With `CC(=O)N1N=C(c2ccc(Nc3nc(Nc4ccc(F)cc4)nc(Nc4ccc(Cl)cc4)n3)cc2)CC1c1ccc(N(C)C)cc1` (centres undefined) the growth was 66%. For `ON=C1CCCCCCCC1`, the growth was 97.2% and 102%. With `Cc1ccc(NC(=O)c2sc3nc(C)c(C(=O)c4ccccc4)cc3c2N)cc1` the growth was 95.8%. For `O=C(/C=C/c1ccc([N+](=O)[O-])cc1)c1ccccc1`, the growth was 99.8%. `COc1cc(CO)cc2cc3ccccc3nc12` was tested, and the growth was 101%. Molecule `O=C(Cc1ccc(F)cc1)c1ccccc1` has a growth of 99.4%. With `COc1cc(-c2[nH]ncc2Nc2ccc(Cl)cc2)cc(OC)c1OC` the growth was 89.9%. For `CC1(Cc2ccccc2)CC2=C(C(=O)O1)C(c1ccccc1)NC(=O)N2` (centres undefined), the growth was 104%. For `C=CCN1C=CC(=O)[C@H](O[Si](C)(C)C(C)(C)C)[C@@H]1/C=C/c1ccccc1`, the growth was -74% [100 µM] (active). In the case of `Cc1ccc(-c2nc3nc(-c4ccc(Cl)cc4)nc(N4CCCNCC4)c3o2)cc1`, the growth is reported as -86% (active). `CC1=C2[C@@H](CC1)[C@]1(C)O[C@@](C3CC3)(C[C@H]1OC(=O)CO)[C@H]2OC(=O)/C=C/c1ccccc1` gave a growth of 42.4%. For `CCN1CCN(C(=O)[C@]23CC[C@@H](C)[C@H](C)[C@@H]2C2=CC[C@@H]4[C@@]5(C)CCC(=O)C(C)(C)[C@@H]5CC[C@@]4(C)[C@]2(C)CC3)CC1`, the growth was 7.97% (active). For `CCCO/N=C/c1ccccn1`, the growth was 94.1% and 108%. `CN(C)CCN1C(=O)c2c(c3c4ccccc4n4c3c3c2c2ccccc2n3C2CC(O)C(O)C4(C)O2)C1=O` (centres undefined) gave a growth of 22.1%. For `CCOC(=O)c1c(-c2ccc(C)cc2)c(C#N)c(=O)n(-c2cccc(C(F)(F)F)c2)c1N`, the growth was 95.1%. Molecule `CCCCCCCCCCCCCCCC(=O)O[C@@H]1[C@@H](O)[C@@H](O)C([C@H](NC(=O)[C@@H]2C[C@@H](CCC)CN2C)[C@H](C)Cl)O[C@@H]1SC` (some centres undefined) has a growth of 104%. `O=C1/C(=C/c2cn(-c3ccccc3)nc2-c2ccccc2)SC(=S)N1c1ccc(Cl)cc1` gave a growth of 69.2%. With `CN(C)CCCn1c2c(c3ccc(N4CCNCC4)cc3c1=O)C(=O)c1ccccc1-2` the growth was 6.82% (active). For `CCOc1ccccc1NC(=O)c1cc2ccccc2cc1O`, the growth was 42.8%. `COc1ccc(C/C(C)=C(/c2ccc(OCCN3CCCCCC3)cc2)c2ccc(OC(=O)c3ccccc3)cc2)cc1` showed a growth of 97.4%.
